# Experimental data: the supplement of paper PMC12282887
# ± gives the standard deviation of the averaged measurements.
# System: E. coli BW25113 marRABp lux reporter
# Experiment: promoter activity interaction Z-score (Lux/OD deviation from empty-vector control); higher = stronger promoter induction by the compound
# Method: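 E. coli BW25113 (wild type or ΔmarA/ΔsoxS/Δrob) carrying pTU175 luxCDABE promoter reporters was grown in LB in 384-well plates at 37°C with each of 94 compounds at 4 two-fold concentrations, in biological duplicates. Luminescence and OD600 were read every 30 min for 12 h and integrated as AUC over 8 h (0-8 h WT, 1-9 h mutants). Lux AUC was divided by OD AUC; the interaction score is the residual of a Huber robust fit of each promoter against the empty-vector control, then Z-transformed per promoter.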
compound,measurement,setting,value
C[C@H]1c2cccc(O)c2C(=O)C2=C(O)[C@]3(O)C(=O)C(C(N)=O)=C(O)[C@@H](N(C)C)[C@@H]3[C@@H](O)[C@@H]21 [Doxycycline],promoter activity interaction Z-score,"0.064 µg/ml, genetic background: wild type",0.973 ± 0.17
same,promoter activity interaction Z-score,"0.064 µg/ml, genetic background: ΔmarA",2.43 ± 0.098
same,promoter activity interaction Z-score,"0.064 µg/ml, genetic background: Δrob",0.676 ± 0.28
same,promoter activity interaction Z-score,"0.064 µg/ml, genetic background: ΔsoxS",1.01 ± 0.13
same,promoter activity interaction Z-score,"0.13 µg/ml, genetic background: wild type",2.72 ± 0.47
same,promoter activity interaction Z-score,"0.13 µg/ml, genetic background: ΔmarA",4.3 ± 0.47
same,promoter activity interaction Z-score,"0.13 µg/ml, genetic background: Δrob",1.1 ± 0.25
same,promoter activity interaction Z-score,"0.13 µg/ml, genetic background: ΔsoxS",2.28 ± 0.13
same,promoter activity interaction Z-score,"0.26 µg/ml, genetic background: wild type",3.51 ± 0.065
same,promoter activity interaction Z-score,"0.26 µg/ml, genetic background: ΔmarA",2.23 ± 1.1
same,promoter activity interaction Z-score,"0.26 µg/ml, genetic background: Δrob",0.478 ± 0.55
same,promoter activity interaction Z-score,"0.26 µg/ml, genetic background: ΔsoxS",3.1 ± 0.92
same,promoter activity interaction Z-score,"0.51 µg/ml, genetic background: wild type",0.833
CCCC(=O)O [Butyrate],promoter activity interaction Z-score,"6.9 µg/ml, genetic background: wild type",-0.205 ± 0.013
same,promoter activity interaction Z-score,"6.9 µg/ml, genetic background: ΔmarA",-0.16 ± 0.12
same,promoter activity interaction Z-score,"6.9 µg/ml, genetic background: Δrob",0.206 ± 0.17
same,promoter activity interaction Z-score,"6.9 µg/ml, genetic background: ΔsoxS",0.201 ± 0.094
same,promoter activity interaction Z-score,"13.8 µg/ml, genetic background: wild type",-0.136 ± 0.0092
same,promoter activity interaction Z-score,"13.8 µg/ml, genetic background: ΔmarA",0.187 ± 0.35
same,promoter activity interaction Z-score,"13.8 µg/ml, genetic background: Δrob",0.0966 ± 0.16
same,promoter activity interaction Z-score,"13.8 µg/ml, genetic background: ΔsoxS",0.00738 ± 0.051
same,promoter activity interaction Z-score,"27.5 µg/ml, genetic background: wild type",-0.429 ± 0.012
same,promoter activity interaction Z-score,"27.5 µg/ml, genetic background: ΔmarA",-0.0336 ± 0.044
same,promoter activity interaction Z-score,"27.5 µg/ml, genetic background: Δrob",0.0375 ± 0.0006
same,promoter activity interaction Z-score,"27.5 µg/ml, genetic background: ΔsoxS",0.0783 ± 0.13
same,promoter activity interaction Z-score,"55 µg/ml, genetic background: wild type",-0.383 ± 0.07
same,promoter activity interaction Z-score,"55 µg/ml, genetic background: ΔmarA",-0.0286 ± 0.24
same,promoter activity interaction Z-score,"55 µg/ml, genetic background: Δrob",0.0661 ± 0.17
same,promoter activity interaction Z-score,"55 µg/ml, genetic background: ΔsoxS",0.114 ± 0.15
Cn1c(=O)c2c(ncn2C)n(C)c1=O [Caffeine],promoter activity interaction Z-score,"24.3 µg/ml, genetic background: wild type",0.925 ± 0.19
same,promoter activity interaction Z-score,"24.3 µg/ml, genetic background: ΔmarA",1.52 ± 0.3
same,promoter activity interaction Z-score,"24.3 µg/ml, genetic background: Δrob",0.0874 ± 0.094
same,promoter activity interaction Z-score,"24.3 µg/ml, genetic background: ΔsoxS",0.874 ± 0.41
same,promoter activity interaction Z-score,"48.5 µg/ml, genetic background: wild type",1.58 ± 0.15
same,promoter activity interaction Z-score,"48.5 µg/ml, genetic background: ΔmarA",1.47 ± 0.32
same,promoter activity interaction Z-score,"48.5 µg/ml, genetic background: Δrob",-0.0293 ± 0.12
same,promoter activity interaction Z-score,"48.5 µg/ml, genetic background: ΔsoxS",1.28 ± 0.27
same,promoter activity interaction Z-score,"97.1 µg/ml, genetic background: wild type",1.63 ± 0.018
same,promoter activity interaction Z-score,"97.1 µg/ml, genetic background: ΔmarA",2.83 ± 0.69
same,promoter activity interaction Z-score,"97.1 µg/ml, genetic background: Δrob",0.0326 ± 0.04
same,promoter activity interaction Z-score,"97.1 µg/ml, genetic background: ΔsoxS",1.55 ± 0.65
same,promoter activity interaction Z-score,"194.2 µg/ml, genetic background: wild type",3.65 ± 0.97
same,promoter activity interaction Z-score,"194.2 µg/ml, genetic background: ΔmarA",4.03 ± 0.93
same,promoter activity interaction Z-score,"194.2 µg/ml, genetic background: Δrob",0.103 ± 0.13
same,promoter activity interaction Z-score,"194.2 µg/ml, genetic background: ΔsoxS",2.91 ± 1.6
